High-throughput results: PubChem BioAssay, National Center for Advancing Translational Sciences (NCATS)
This is a sample that favours compounds with a hit; in the whole collection about 13% have one here.
Marburg entry inh: qHTS for inhibitors of binding or entry into cells for Marburg Virus. Potency, µM (titrated, usually from 37.8 µM), for the others: at the highest dose activity change, negative = inhibition, most hits filed as inhibitors. 300,000 tested, 1.8% active. Marburg virus pseudotyped entry inhibition, cell reporter; calls by dose curve; tested in HEK293 cells; note: potency is the fitted concentration of half-maximal effect; % is set by controls: 0 for no effect and ±100 for the full control effect
LASV entry inh: qHTS for Inhibitors of binding or entry into cells for Lassa Virus | Lassa virus pseudotype entry inhibition, cell reporter | Potency, µM (series often up to 37.9 µM), without a hit: at the top dose activity change, negative = inhibition, actives largely listed as inhibitors | 300,000 tested, 1.2% active | AID 540256, 2011; calls by dose curve; tested in HEK293 cells; note: potency is the fitted concentration of half-maximal effect; % is set by controls: 0 for no effect and ±100 for the full control effect; nearly all actives have a fitted effect of over 50% in size
HCV inhibitor: qHTS Assay for Inhibitors of Hepatitis C Virus (HCV). Huh7.5.1 HCVcc-Cre infection, luciferase reporter, 44 h. Potency, µM (titrated, usually from 41.8 µM), without a hit: at the top dose activity change, negative = inhibition, usual class: inhibitors. 340,000 tested, 3.4% active. AID 651820, 2012; note: potency is the fitted concentration of half-maximal effect; % is set by controls: 0 for no effect and ±100 for the full control effect
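Infectious HCV cell culture screen: compound-treated cells (1,000/well, pre-plated 4 h) are infected with HCVcc-Cre at roughly 0.5 moi and grown 44 h. Infection is quantified by luciferase signal after 15 min substrate incubation at room temperature.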
Cycloheximide cs: Cycloheximide Counterscreen for Small Molecule Inhibitors of Shiga Toxin. cell reporter, cycloheximide protein synthesis inhibition counterscreen. max response, %. 300,000 tested, 12% active; in the data active = max response mostly above about 13%, no sharp cut-off; inactive = mostly below about 14%; note: read at 38.3 µM for the half of the compounds with a filed dose; 0% is about no effect
FMDV inh: High Throughput Screening for Foot and Mouth Disease Virus Antivirals. Potency, µM (top dose mostly 57.9 µM), inactives show top-dose activity change, negative = inhibition, hits mostly inhibitors. 410,000 tested, 1.2% active. FMDV antiviral cell-based qHTS; calls by dose curve; tested in HEK293T cells; note: read-out not given here; potency is the fitted concentration of half-maximal effect; % is set by controls: 0 for no effect and ±100 for the full control effect; nearly all actives have a fitted effect of over 45% in size
Shiga inhibitor: A qHTS for Small Molecule Inhibitors of Shiga Toxin. Vero cells, Shiga toxin protein synthesis inhibition reporter. 290,000 tested, 9.2% active. inhibition, % at 38.7 µM. AID 2315, 2010; in the data active = inhibition mostly above about 28%, no sharp cut-off; inactive = mostly below about 43%; note: 0% is about no effect
HCV confirm: qHTS Assay for Inhibitors of Hepatitis C Virus (HCV): Confirmation Assay for Cherry-picked Compounds | shares compounds with HCV inhibitor | HCVcc-Cre infectious virus cell assay, luciferase, inhibition | Potency, µM (top dose mostly 41.8 µM), for the others: at the highest dose activity, negative = inhibition, hits mostly inhibitors | 640 tested, 78% active; note: potency is the fitted concentration of half-maximal effect; nearly all actives have a fitted effect of over 80% in size
HCV host tox: qHTS Assay for Inhibitors of Hepatitis C Virus (HCV): Cytotoxicity Counterscreen for Cherry-picked Compounds; HCV host cell line cytotoxicity counterscreen; AID 720576, 2013; Potency, µM (highest dose often 41.8 µM), without a hit: at the top dose activity change, negative = cytotoxicity, most hits filed as inhibitors; shares compounds with HCV inhibitor; 640 tested, 22% active;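 note: potency is the fitted concentration of half-maximal effect; 44 h compound exposure; % is set by controls: 0 for no effect and ±100 for the full control effect; nearly all actives have a fitted effect of over 55% in size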
Starred values were filed as active, the others as inactive; ? = inconclusive; nt = not tested or not shown; [ ] = dose if it differs, or a comment. Unless noted, calls come from the whole dose curve; as a rule, active = well fitted curve in the direction sought with a large enough effect; inconclusive = small, poorly fitted or top-dose-only effect, or another doubt; inactive = no such curve, though single readings can be large; an effect the other way counts as inactive or inconclusive.

SMILES | Marburg entry inh | LASV entry inh | HCV inhibitor | Cycloheximide cs | FMDV inh | Shiga inhibitor | HCV confirm | HCV host tox
COc1ccc(C(=O)Nc2cc(OC)cc3cccnc23)cc1 | nt | nt | ? | 7 | 16% | 4 | 14µM* | 4%
COc1nc(Nc2nc3ccccc3c(=O)[nH]2)nc2ccc(C)cc12 | nt | nt | 3.2µM* | 2 | 45% | -8 | 7µM* | ?
CN(CCO)C(=O)c1cccc2c1-c1ccccc1C2=O | -15% | 21% | 10% | -2 | -16% | -2 | nt | nt
Cn1c(SC/C=C/c2ccccc2)nnc1-c1cnccn1 | 5% | -3% | 10% | 10 | -24% | -2 | nt | nt
CCC(c1ccccc1)c1nc(-c2ccccn2)no1 (configuration not stated) | ? | 12% | 7% | 4 | 16% | 46 | nt | nt
COc1cc(SC)ccc1C(=O)NCCN1CCOCC1 | -1% | 15% | -25% | 6 | -13% | 40 | nt | nt
CCN(CC)S(=O)(=O)c1ccc(OC)c(NC(=O)CSc2cc(Cl)ccc2Cl)c1 | ? | ? | ? | -2 | -3% | 17 | 22µM* | 22%
COc1ccccc1C(=O)NCCc1nc2ccccc2n1C | -13% | 7% | -9% | 8 | 6% | -3 | nt | nt
CN1C(=O)CC(N2CCN(c3ccc(Cl)cc3)CC2)C1=O (configuration not stated) | 9% | 4% | 23% | 7 | -23% | 8 | nt | nt
O=C(CSc1nnc(-c2ccncc2)o1)N1CCCCCC1 | 26%[46.1 µM] | 25% | 17% | 10 | 38% | 34 | nt | nt
CCc1ccc(C(=O)COC(=O)C(Cc2ccccc2)NC(=O)C2CCC(C)CC2)cc1 (configuration not stated) | ? | ? | -3% | -3 | 13% | 10 | nt | nt
COC(=O)c1cn(C(=O)OC)c2ccccc12 | ? | 4% | 5.6µM* | -2 | 14% | -6 | ? | 10%
C=CCn1c(SCC(=O)NC2CCCC2)nc2ccccc21 | nt | nt | nt | nt | -27% | nt | nt | nt
N/C(=N\OC(=O)CCCCCN1C(=O)c2ccccc2C1=O)c1ccccn1 | 25% | 26% | 7% | -2 | 7% | 2 | nt | nt
O=S(=O)(NCc1csc(-c2ccccc2)n1)c1ccccc1 | 5%[46.1 µM] | -8%[46.1 µM] | nt | nt | 7% | nt | nt | nt
COc1ccc(-c2nc3cc(NC(=O)COc4ccc(C)c(C)c4)ccc3o2)cc1 | ? | 30%[46.1 µM] | nt | nt | 26% | nt | nt | nt
Cc1ccc(N(C(=O)CCl)C(C(=O)NC2CCCCC2)c2cccnc2)cc1C (configuration not stated) | ? | 7.9µM* | 0.89µM* | 2 | 7.9µM* | -1 | 0.5µM* | 0.4µM*
COC(=O)C1=C(C)NC(=O)NC1c1ccc(-c2ccccc2Cl)o1 (configuration not stated) | -9%[46.1 µM] | -13% | ? | 5 | ? | -21 | 22µM* | 2%
CCC(=O)NC(c1cccs1)c1cc(Cl)c2cccnc2c1O (configuration not stated) | nt | nt | 4µM* | -2 | -15% | 2 | 7µM* | 11µM*
CN(C)S(=O)(=O)c1ccc(N2CCCC2)c(C(=O)Nc2nc3ccc(F)cc3s2)c1 | ? | -23% | 7.9µM* | 14* | 35% | 37* | ? | -13%
CCN(CC)CCOC(=O)C(c1ccccc1)C1CCCCC1 (configuration not stated) | nt | nt | ? | nt | -23% | nt | 14µM* | 14%
COc1ccc([N+](=O)[O-])cc1NC(=O)C(C)Sc1nc(C)c(C)c(C)n1 (configuration not stated) | -5% | 1% | 5.6µM* | -1 | -10% | 17 | 13µM* | 34%
CC(Oc1ccc(Cl)cc1Cl)c1nc(-c2ccc(NC(=O)c3ccncc3)cc2)no1 (configuration not stated) | ? | ? | 2.8µM* | 8 | 16µM* | -11 | 7µM* | 11µM*
CCCCN(C(C)=O)c1ccc2c(c1)C1CC2CCN1C(=O)OCc1ccccc1 (configuration not stated) | nt | nt | 3.5µM* | nt | 40µM* | nt | 4µM* | 7.9µM*
Cc1cc(/C=N/NC(=O)c2ccccc2F)c(C)n1-c1ccccc1 | nt | nt | 7.9µM* | 25* | 26% | 67* | ? | -22%
SMILES | Marburg entry inh | LASV entry inh | HCV inhibitor | Cycloheximide cs | FMDV inh | Shiga inhibitor | HCV confirm | HCV host tox
CCOC(=O)Cc1csc(NC(=O)CSc2nnc(C3CC3)n2C)n1 | -1% | ? | 10% | -2 | -6% | -2 | nt | nt
CCCn1c(C)cc(C(=O)COC(=O)c2cc(=O)[nH]c3ccccc23)c1C | nt | nt | nt | nt | 15% | nt | nt | nt
O=C(N/N=C\c1cccnc1)c1ccc(Cl)s1 | nt | nt | 7% | 11 | 0% | 20 | nt | nt
COc1ccc(-c2ccc3oc(-c4ccc(OC)cc4)c(C#CCCO)c3c2)cc1 | nt | nt | 1.1µM* | nt | -23% | nt | 2.2µM* | 15%
CCCOc1ccc(/C=C/C(=O)Nc2ccc([N+](=O)[O-])cc2)cc1 | 1.8µM* | ? | 3.5µM* | -3 | 5.6µM* | -15 | 7.9µM* | 20µM*
C=C(C)Cn1c(-c2cccc([N+](=O)[O-])c2)n[nH]c1=S | -5%[46.1 µM] | nt | 5% | 5 | -15% | 41 | nt | nt
COc1cc2sc(C)nc2c2sccc12 | 3% | 1% | 2.2µM* | -4 | -14% | 14 | 25µM* | 43%
Clc1ccc2c(NCc3ccccc3)ccnc2c1 | ? | ? | 5.6µM* | -11 | ? | -2 | 10µM* | ?
CN(C)CCSc1nnc2sc3ccccc3n12 | -8% | 6% | 6% | 11 | 13% | 25 | nt | nt
COc1ccc(Nc2ccc3c(c2)=NC2(CCCCC2)[N+]=3[O-])cc1 | ? | ? | 5µM* | 26* | ? | 59* | 18µM* | 16µM*
COc1ccc(C(=O)Nc2cc3c4c(c2)C(C)C(=O)N4CCC3)cc1 (configuration not stated) | -5% | -1% | ? | nt | 33% | nt | nt | nt
CC(=O)Nc1ccc(Nc2cc(C(C)C)nc3c(-c4ccccc4)c(C)nn23)cc1 | nt | nt | 2.5µM* | 7 | ? | 18 | 14µM* | -17%
